Experimental data as given in PubChem BioAssay (NCI).
About 83,000 compounds went through this panel and 20% of them were active in at least one assay; those are over-represented in the sample as a whole.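 Cell lines were cultured in 96-well plates, exposed to a single compound concentration, and assessed for percent growth 48 hours later.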 A number with no mark means an inactive call. Active and inactive are the calls of the source. Rule for the calls: active = growth percent below 10; inactive = the rest.

Columns and labels:
Assay in all cases: NCI-60 one-dose screen, 48 h (100 = growth as untreated, 0 = no growth, -100 = all killed)
Settings in all cases: 10 µM unless noted
NCI-H23 lung = system: NCI-H23 lung
NCI-H226 lung = system: NCI-H226 lung
NCI-H322M lung = system: NCI-H322M lung
HOP-62 NSCLC = system: HOP-62 NSCLC
NCI-H460 lung = system: NCI-H460 lung
HOP-92 NSCLC = system: HOP-92 NSCLC
NCI-H522 lung = system: NCI-H522 lung
A549/ATCC NSCLC = system: A549/ATCC NSCLC
786-0 renal = system: 786-0 renal
COLO 205 colon = system: COLO 205 colon
DU-145 prostate = system: DU-145 prostate
K-562 leukemia = system: K-562 leukemia
MALME-3M melanoma = system: MALME-3M melanoma
MDA-MB-231 breast = system: MDA-MB-231 breast
RXF 393 renal = system: RXF 393 renal
SF-268 CNS = system: SF-268 CNS
SF-295 CNS = system: SF-295 CNS
SF-539 CNS = system: SF-539 CNS
UACC-257 melanoma = system: UACC-257 melanoma
M14 melanoma = system: M14 melanoma

| Compound | growth (NCI-H23 lung) | growth (NCI-H226 lung) | growth (NCI-H322M lung) [%] | growth (HOP-62 NSCLC) | growth (NCI-H460 lung) | growth (HOP-92 NSCLC) | growth (NCI-H522 lung) | growth (A549/ATCC NSCLC) | growth (786-0 renal) | growth (COLO 205 colon) | growth (DU-145 prostate) | growth (K-562 leukemia) | growth (MALME-3M melanoma) | growth (MDA-MB-231 breast) | growth (RXF 393 renal) | growth (SF-268 CNS) | growth (SF-295 CNS) | growth (SF-539 CNS) | growth (UACC-257 melanoma) | growth (M14 melanoma) |
| --- | --- | --- | --- | --- | --- | --- | --- | --- | --- | --- | --- | --- | --- | --- | --- | --- | --- | --- | --- | --- |
| CC(=O)Nc1sc2c(c1-c1nc3ccccc3s1)CNC2 | 24.9% | 26% | 14.5 | 18.6% | 8.68% (active) | 0.851% (active) | -12.5% (active) | 14.1% | 28.4% | 8.21% (active) | 25.6% | 13.2% | 19% | 21.9% | 18% | 40.4% | 13.3% | 28.4% | 27.6% | 21.9% |
| O=C(c1cccc(N2CCOCC2)n1)c1c[nH]c2ccccc12 | 92.7% | 82.8% | 97 | 87.6% | 86.7% | 92.8% | 88.3% | 95.3% | 98.7% | 107% | 99.8% | 103% | 95.1% | 80.2% | 99% | 94.1% | 100% | 88.9% | 87.7% | 94.8% |
| COc1ccc(C/C(C)=C(\c2ccc(Cl)cc2)c2ccc(OCCCN(C)C)cc2)cc1 | 88.1% | 108% | 90.1 | 92.9% | 56.6% | 52.9% | 89.1% | 68.7% | 76.1% | -66.7% (active) | 102% | -7.99% (active) | 80% | 83.3% | 72.4% | 88.6% | 105% | 84.7% | 91.5% | 48.7% |
| CN(C)CCC(CCN(C)C)(C(=O)O)c1ccccc1 | 107% | 106% |  | 94% | 104% | 84.9% | 88.2% | 99% | 105% | 108% | 115% | 98.1% | 97.5% | 97.2% | 112% | 107% | 103% | 95.3% | 99.7% | 99.2% |
| C#COc1cccc(Nc2ncnc3cc(NC(=O)[C@H](C)Cl)ccc23)c1 | 18.5% [6.25 µM] | 41.7% [6.25 µM] |  | 7.33% [6.25 µM] (active) | 3.29% [6.25 µM] (active) | 81.5% [6.25 µM] | -46.2% [6.25 µM] (active) | 2.95% [6.25 µM] (active) | 14.2% [6.25 µM] | 12.2% [6.25 µM] | 20.3% [6.25 µM] | 99.7% [6.25 µM] | 37.5% [6.25 µM] | 19.1% [6.25 µM] | 15.5% [6.25 µM] | 27.7% [6.25 µM] | 1.61% [6.25 µM] (active) | 0.539% [6.25 µM] (active) | 21.2% [6.25 µM] | 11.7% [6.25 µM] |
| CCCN(CCSSCCNc1nc(N(C)O)nc(N(C)O)n1)c1nc(N(C)O)nc(N(C)O)n1 | 84% | 82.6% |  | 24.5% | 28.4% | 58.3% | 65.1% | 48% | 70% | 24.2% | 54.4% | 157% | 62.1% | 66.6% | 72.9% | 42.1% | 48.7% | 62.8% | -2.3% (active) | 84.4% |
| O=C(NNc1nc2cc(F)ccc2n2c(CN3CCOCC3)ccc12)c1ccccc1 | 19.7% | 17.4% |  | 14.6% | 0.156% (active) | 27.8% | 9.17% (active) | 2.97% (active) | 6.29% (active) | 1.54% (active) | 23.6% | 5.32% (active) | 8.12% (active) | 17.3% | -0.227% (active) | 14.8% | 0.468% (active) | 4.33% (active) | -6.53% (active) | -15.6% (active) |
| C#Cc1cccc(Nc2ncnc3cc(NC(=O)CCl)ccc23)c1 | -63.5% (active) | -42.2% (active) |  | -70.3% (active) | -58.7% (active) | -75.3% (active) | -66% (active) | -23.7% (active) | -79.3% (active) | -70.4% (active) | -96.8% (active) | -15.6% (active) | -74.3% (active) | -70.3% (active) | -86.2% (active) | -59.7% (active) | -82.5% (active) | -90.9% (active) | -7% (active) | -87.4% (active) |
| CCOc1ccc(/C=C/C(=O)c2cccc(OCCCOc3cccc(C(=O)/C=C/c4ccc(OCC)cc4)c3)c2)cc1 | 83.9% | 73.8% |  | 107% | 65.4% | 91.6% | 74% | 85.4% | 100% | 116% | 82.8% | 69.9% | 100% | 83.3% | 105% | 85.3% | 76.4% | 110% | 82.7% | 69% |
| COC(=O)c1ccc2c(c1)c1c(C)c3cnccc3c(C)c1n2C | -47.1% (active) | -41.1% (active) |  | -24.7% (active) | -32.4% (active) | -16.6% (active) | -65.1% (active) | -17% (active) | -63.4% (active) | -39.9% (active) | -4.07% (active) | 1.64% (active) | -73.7% (active) | -16.7% (active) | -76.1% (active) | 3.86% (active) | -10.5% (active) | -37.5% (active) | -41.4% (active) | -88.6% (active) |
| COc1ccc(C=Nc2c(C(=O)Nc3cccc(Cl)c3C)sc3nc(C)c(C(=O)/C=C/c4ccc(OC)cc4)cc23)cc1 | 31.2% | 53.8% |  | 46.5% | 8.92% (active) | 79.2% | 0.467% (active) | 30.8% | 21.5% | 11.2% | 14.7% | 17.1% | 44.4% | 2.5% (active) | -44.4% (active) | 29.9% | 18.5% | -30.6% (active) | 55.6% | -3.16% (active) |
| COc1ccc2c(c1)CC[C@@H]1[C@@H]2CC[C@]2(C)C3C(=CC(COC(C)=O)C4C(=O)N(c5ccc(Cl)cc5)C(=O)C43)C[C@@H]12 (some centres not stated) | 91.8% | 97.3% |  | 98.4% | 110% | 90.7% | 89.9% | 110% | 111% | 118% | 106% | 52.4% | 101% | 103% | 110% | 91.7% | 105% | 114% | 109% | 98.8% |
| CCOC(=O)CC1CSC(N/N=C/c2ccc(F)c(Br)c2)=N1 (configuration not stated) | 99.8% | 104% |  | 94.2% | 112% | 105% | 86.2% | 91.2% | 100% | 110% | 103% | 90.5% | 101% | 109% | 111% | 92.3% | 96.8% | 106% | 103% | 102% |
| Nc1ncnc2c1N=C(c1ccc(F)cc1)CC(c1cccc(Nc3ccnc4cc(Cl)ccc34)c1)N2 (configuration not stated) | 77.9% | 91.5% |  | 73.5% | 81.3% | 67.8% | 99.7% | 83.5% | 61.9% | 49.8% | 85.9% | 26.7% | 91.1% | 75.2% | 39.1% | 62% | 72.1% | 80.6% | 106% | 72.1% |
| Nc1[nH]nc2nc(-c3ccccc3)n3c4ccccc4nc3c12 | 99.9% | 95.6% |  | 95.7% | 93% | 122% | 82.7% | 101% | 106% | 112% | 117% | 106% | 108% | 97.9% | 93.9% | 107% | 93.2% | 103% | 105% | 99.5% |
| O=C(/C=C/c1ccco1)Nc1ncc(Cc2cc(Cl)ccc2Cl)s1 | 33.4% | 39.4% |  | 17.8% | 3.88% (active) | 72.4% | -4.32% (active) | 19.8% | 31.4% | -14.2% (active) | 13.9% | 7.9% (active) | 49% | 47.4% | -2.79% (active) | 44% | 9.56% (active) | -18.8% (active) | 38.8% | 6.81% (active) |
